Measured values reported in PubChem BioAssay AID504834 (National Center for Advancing Translational Sciences (NCATS), 2011).
Hit rate of the full screen: of about 320,000 compounds, about 22,000 (6.9%) were called active. Roughly 27% stayed inconclusive and do not appear here. The full list was thinned out, with actives kept by preference. Values without a mark were called inactive. The call rests on the fitted dose curve; in most records, active means well fitted inhibition curve with a large enough effect; inconclusive means small, poorly fitted or top-dose-only effect, or another doubt; inactive means no such curve, though single readings can be large or run the other way.

Experiment: Primary qHTS for delayed death inhibitors of the malarial parasite plastid, 96 hour incubation
Conditions: P. falciparum luciferase reporter growth; series mostly up to 28.7 µM; activity change, negative = inhibition: at the top concentration
How it was run: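 Plates of compound plus infected erythrocytes (2% hematocrit, 0.05% parasitemia final) incubate 96 hours, 37 C, 5% CO2. Detection reagent added; reduced luminescence from the parasites' luciferase reporter flags inhibition.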
On the % scale 0 is the no-effect control and ±100 the full control effect; potency means the concentration at half of the fitted maximal effect.

Row | SMILES | activity change, negative = inhibition | Potency
1 | O=C(N/N=C/c1ccco1)c1csc2c1CCCC2 | 1.77% | 
2 | O=C(CN1CCCCCC1)Nc1ccc(S(=O)(=O)N2CCCCC2)cc1 | 4.97% | 
3 | CC(=O)Nc1ccc(NC(=O)COC(=O)c2ccccc2C(=O)c2ccccc2)cc1 | -7.56% | 
4 | COc1cccc2cc(-c3cc(=O)oc4cc(C)c(O)cc34)oc12 |  | 13.1 µM (active)
5 | O=C1COc2ccc(NC(=O)N3CCN(c4ccc(F)cc4)CC3)cc2N1 | 0% | 
6 | O=S(=O)(c1ccc(Br)cc1)N1CCC(c2nc3ccccc3[nH]2)CC1 | 36.7% | 
7 | COc1cc(NC(=O)C2=CC(c3ccc(C)cc3)=NS(=O)(=O)N2C)cc(OC)c1OC | -4.54% | 
8 | CC(C)(CNC(=O)c1cc(=O)[nH]c2ccccc12)N1CCOCC1 | -11.1% | 
9 | OCCN1CCN(c2nnc(-c3ccccc3)c3ccccc23)CC1 | -3.39% | 
10 | C=CCn1c(SCCOc2ccc(OC)cc2)nnc1C(NC(=O)c1ccc(OC)cc1)C(C)C (stereo not drawn) |  | 10.4 µM (active)
11 | O=C(Nc1nc(-c2ccc(-c3ccccc3)cc2)cs1)c1cnccn1 | 58.2% | 
12 | O=C(CSc1nc2ccccc2[nH]1)c1cccs1 | 5.77% | 
13 | CCc1ccc(N2CC(C(=O)Nc3ccc(S(=O)(=O)Nc4nccs4)cc3)CC2=O)cc1 (stereo not drawn) | 19.7% | 
14 | Cc1nn(Cc2ccc(Cl)cc2)c(Cl)c1/C=N/NC(=O)CNc1ccccc1F |  | 9.28 µM (active)
15 | CCOCCCNC(=O)C1(O)c2cc(Br)ccc2NC(=O)N1c1ccc(C)c(C)c1 (stereo not drawn) | 14.5% | 
16 | CN(NC(=O)c1ccccc1F)c1nc(C(F)(F)F)nc2ccccc12 |  | 11.7 µM (active)
17 | C/C(=N/NC(=O)c1ccc(Br)o1)c1ccc(C)o1 | -27.2% | 
18 | Cc1onc(NC(=O)c2ccc([N+](=O)[O-])o2)c1Br |  | 5.86 µM (active)
19 | COc1ccc(C(C(=O)NC2CCCC2)N(CCCO)C(=O)Cn2nnc(-c3ccc(C)o3)n2)cc1 (stereo not drawn) |  | 3.7 µM (active)
20 | Cc1ccn2c(=O)c(NC(=O)c3cccc4ccccc34)c(C)nc2c1 | -9.77% | 
21 | O=C(NCc1ccccc1CN1CCCC1)c1cccc(S(=O)(=O)Nc2ccc(F)cc2)c1 |  | 10.4 µM (active)
22 | Cc1c(S(=O)(=O)NC(C)c2ccccc2)c(=O)n(C)c(=O)n1C (stereo not drawn) | 5.42% | 
23 | COc1ccc(C2CC(c3cccs3)=NN2c2ccc(F)cc2)cc1OC (stereo not drawn) | 0% | 
24 | Nc1ccc2nn(-c3ccc(Cl)cc3)nc2c1 | 155% | 
25 | COc1ccc(S(=O)(=O)N2CCCC(C(=O)Nc3ccc(NC(=O)c4ccccn4)cc3)C2)cc1 (stereo not drawn) | 17% | 
26 | CCCc1nc2c(C)cc(-c3nc4ccccc4n3C)cc2n1Cc1ccc(-c2ccccc2C(=O)O)cc1 |  | 1.51 µM (active)
27 | CCN(C(=O)COc1ccc(C(=O)c2ccccc2)cc1)c1ccccc1 |  | 11.7 µM (active)

Row | SMILES | activity change, negative = inhibition | Potency
28 | COc1cccc(NC(=S)NCc2ccccn2)c1 | 6.5% | 
29 | Cc1cn([C@H]2CC(F)[C@@H](CO)O2)c(=O)[nH]c1=O (stereo partly drawn) | 0.0378% | 
30 | CCc1noc(C)c1C(=O)Nc1nc(-c2ccccc2)cs1 | 50.8% | 
31 | COc1ccc(-n2c(=S)[nH]c3sc4c(c3c2=O)CCc2ccccc2-4)cc1 | -104% | 
32 | O=C1NCC(=O)N(Cc2ccccc2)/C1=C/c1ccccc1 | 3.39% | 
33 | COc1ccc(OC)c(S(=O)(=O)N2CCCC(C(=O)NCCc3ccccc3)C2)c1 (stereo not drawn) | -4.5% | 
34 | CCOC(=O)c1nnn2c1nc(N1CCN(c3ccccc3)CC1)c1ccccc12 |  | 2.62 µM (active)
35 | CCOC(=O)N1CCN(S(=O)(=O)c2ccc(OC)cc2)CC1 | -14.5% | 
36 | Cn1c(=O)c2sccc2n(Cc2ccc(Br)cc2)c1=O | 161% | 
37 | COCCNC(=S)N(Cc1cccnc1)Cc1ccc(OC)c(OC)c1 | -15.1% | 
38 | Cc1cc(NC(=O)c2ccco2)c(=O)n(Cc2c(F)cccc2Cl)c1 | -11.1% | 
39 | COc1ccccc1-n1nnnc1SCC(=O)NC(=O)Cc1ccccc1 | 4.3% | 
40 | Cc1coc2c1c(C)cc1oc(=O)c(CC(=O)NCC(=O)N[C@H](C(=O)O)C(C)C)c(C)c12 | -0.522% | 
41 | COc1cccc(CNS(=O)(=O)c2ccc3c(c2)CC(C)N3C(=O)C2CCC2)c1 (stereo not drawn) | -9.19% | 
42 | Nc1ccc(C(=O)Nc2ccccc2N)cc1 | 1.66% | 
43 | CCc1ccc(C(=O)OCC(=O)Nc2cccc(S(=O)(=O)NC3=NCCCCC3)c2)cc1 |  | 10.4 µM (active)
44 | COc1ccc(C(CNC(=O)c2ccc(NS(=O)(=O)c3ccc(F)c(C)c3)cc2)N(C)C)cc1 (stereo not drawn) | -24.6% | 
45 | COCCCn1c(SCC(=O)Nc2ccccc2)nnc1-c1ccncc1 | 2.39% | 
46 | COC(=O)c1ccccc1OCC(=O)N1CCN(c2ccc(Cl)cc2)CC1 | 10.6% | 
47 | COc1cccc(C(=O)n2ccc(-c3cccs3)n2)c1 | 0% | 
48 | CCCCc1nc2cc(C(=O)NCCc3cnn(C)c3)ccc2o1 |  | 7.38 µM (active)
49 | O=C(c1cccc(S(=O)(=O)N2CCOCC2)c1)N1CCOCC1 | -26.3% | 
50 | CCOc1ccccc1-c1nc(CN2CCC(C(=O)N3CCOCC3)CC2)c(C)o1 |  | 11.7 µM (active)
51 | COCCn1nnnc1C(c1ccccc1Cl)N1CCN(c2ccccc2OC)CC1 (stereo not drawn) | -5.44% | 
52 | CCn1ccnc1CN(C)C(=O)c1ccc2nc(Cc3ccc(OC)cc3)oc2c1 | -22.5% | 
53 | Cc1cccc2cc(CN(Cc3cccs3)C(=S)NCc3ccco3)c(=O)[nH]c12 | -21.7% | 
